SKKanGAS inh: SKKanGAS growth inhibition | S. pyogenes SKKanGAS, kanamycin growth, BacTiter-Glo, 6 h | AID 1662 | actives 1.3% (n = 300,000) | inhibition, % at 7.5 µM;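 active = mean replicate score, as percent of positive control median, at least 50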;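 also: strain carries kanamycin resistance gene driven by streptokinase promoter and grows in 40 µg/ml kanamycin; loss of luminescence reflects streptokinase promoter inhibition or plain growth inhibition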
TIM10 inh: inhibits growth of TIM10 yeast strain; S. cerevisiae TIM10 strain growth, BacTiter-Glo luminescence, 24 h; inhibition, % at 10 µM; actives 1.4% (n = 330,000);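 active = inhibition of 40% or more at the single tested concentration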;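 also: wild-type TIM10 isogenic control strain grown at permissive 25 °C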
EBI2 antag: EBI2 (human) antagonism; P32249; EBI2 beta-arrestin recruitment, luminescence, 7a,25-OHC stimulated; inhibition, % at 5 µM; actives 0.81% (n = 360,000); AID 651636; in the data active = inhibition above about 38%;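 also: enzyme fragment complementation signal reports receptor beta-arrestin coupling in cells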
Target sequence (P32249 whole entry, looked up, the tested form may be a part): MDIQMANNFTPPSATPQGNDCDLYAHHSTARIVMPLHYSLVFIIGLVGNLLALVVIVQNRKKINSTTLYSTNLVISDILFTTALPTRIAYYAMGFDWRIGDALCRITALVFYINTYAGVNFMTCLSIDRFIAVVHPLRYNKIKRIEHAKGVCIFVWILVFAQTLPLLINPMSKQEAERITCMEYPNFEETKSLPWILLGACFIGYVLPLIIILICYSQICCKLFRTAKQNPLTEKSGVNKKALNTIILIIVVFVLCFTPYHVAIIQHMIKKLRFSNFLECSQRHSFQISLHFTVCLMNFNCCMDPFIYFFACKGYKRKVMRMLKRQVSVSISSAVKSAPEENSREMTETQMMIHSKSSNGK
PfHsp90 set2: growth inhibition of yeast expressing Plasmodium Hsp90. S. cerevisiae expressing PfHsp90, BacTiter-Glo ATP, 48 h; yeast lacking PDR1 and PDR3 efflux regulators. inhibition, % at 9.4 µM. actives 0.32% (n = 310,000). AID 504621;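 active = every replicate shows inhibition above about 80%, whatever the replicate mean, limit read from the data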
tim10-1 inh: tim10-1 yeast growth inhibition | AID 463190 | inhibition, % at 20 µM | actives 2.2% (n = 330,000) | S. cerevisiae tim10-1 ts strain growth, BacTiter-Glo, 24 h;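 active = inhibition of at least 40%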;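 also: mutant grown at 25 °C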
tim23-1 inh: growth inhibitors of tim23-1 mutant yeast. S. cerevisiae tim23-1 growth, BacTiter-Glo luminescence, 24 h. inhibition, % at 20 µM. actives 1.3% (n = 330,000). AID 463212;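 active = growth inhibition of the mutant yeast at or above 50%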;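 also: temperature-sensitive mutant grown at 25 °C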
tim10 confirm: TIM10 yeast growth inhibition, confirmed | shares compounds with TIM10 inh | S. cerevisiae tim10 strain growth, BacTiter-Glo luminescence, 24 h | inhibition, % at 10 µM | actives 63% (n = 4,600) | AID 463215;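 active = inhibition of yeast growth at or above a set limit in either of two replicates at 10 µM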; also: this counterscreen used the strain with wild-type TIM10
Each line names hits and unclear results; the compound was inactive in the other large screens (follow-up assays come after a bar, where shown). This is a sample that favours compounds with a hit; in the whole collection about 4.7% have one here.

O=C(c1cc2ccccc2[nH]1)N(Cc1cccnc1)CC1CCCN(C2CCCCC2)C1 (configuration not stated)	none
CCN(CC)C(=O)[C@H]1C[C@H](CC(=O)NCc2cccc(C(F)(F)F)c2)C(=O)N2CCc3c([nH]c4cc(-c5ccco5)ccc34)[C@]12C	none (no result: SKKanGAS inh)
O=C(Cc1ccc(Cl)cc1)Nc1ccc(NC(=O)c2cccs2)cc1	none
COc1cccc(C(=O)NNC(=O)C(=O)Nc2cccc(Cl)c2C)c1	none
COc1ccc(CCn2c(C)cc(C(=O)CCl)c2C)cc1OC	TIM10 inh 42.4 | tim10 confirm 43.6
Oc1ccc(CN2CCc3ccccc3C2)c2cccnc12	SKKanGAS inh 83, TIM10 inh 41, EBI2 antag 67 | tim10 confirm inactive
CS(=O)(=O)c1cccc(-c2nnc(NC(=O)c3ccc4ncsc4c3)o2)c1	none (no result: PfHsp90 set2)
O=C1CSC(c2ccccc2Br)N1c1ccc(Cl)cn1 (configuration not stated)	TIM10 inh 40.5 (no result: PfHsp90 set2) | tim10 confirm inactive
O=C(NC(=S)NC1CCCC1)c1ccccc1Br	none
Cc1occc(=O)c1OCc1ccccc1	TIM10 inh 93.9 | tim10 confirm inactive
Fc1ccc2nc(Nc3ccccc3)sc2c1	TIM10 inh 42.6 | tim10 confirm inactive
COCCn1c(C)cc(C(=O)COc2ncnc3ccc(Br)cc23)c1C	TIM10 inh 42.7 | tim10 confirm inactive
CN(C)CCCNC(=S)N1CCn2c(nc3ccccc32)C1	none
CCCCN1CC(=O)N2[C@H](c3ccc(OC)cc3)[C@@H]3C(=O)N(CC)C(=O)[C@@H]3[C@]2(Cc2ccccc2)C1=O	none
O=C1NC(=S)N(c2cccc(Cl)c2)C12CCCCC2	TIM10 inh 44.3 | tim10 confirm inactive
Cc1cccc(OCC(O)CN2CCN(c3ccccn3)CC2)c1C (configuration not stated)	TIM10 inh 98 | tim10 confirm inactive
O=c1cc(-c2ccco2)oc2c1ccc1ccccc12	none
CCC(C)(C(=O)NC1CCCC1)N(Cc1cccs1)C(=O)Cc1cccs1 (configuration not stated)	TIM10 inh 45.1 | tim10 confirm inactive
Nc1ccc(-c2nc3ccc(-c4nc5ccccc5o4)cc3[nH]2)cc1	TIM10 inh 55 | tim10 confirm inactive
CC(C)C[C@H](NC(=O)c1[nH]cnc1C(=O)N[C@@H](C)C(=O)OCc1ccccc1)C(=O)OC(C)(C)C	none
CCOc1ccc(/C=N/Nc2cc(=O)n(C)c(=O)n2C)cc1	none
CSc1nc(-c2ccccc2)nn1C(=O)c1ccc(Cl)cc1	TIM10 inh 48.5 | tim10 confirm inactive
Cc1ccc2oc(=O)c3cnn(CC(=O)N4CCCCC4C)c3c2c1 (configuration not stated)	none
COc1ccc(NC(=O)N2CCN(c3nc(-c4cccc(OC)c4)cs3)CC2)cc1	TIM10 inh 40.2 | tim10 confirm 29.1
O=C(Nc1ccc(S(=O)(=O)N2CCCCC2)cc1)c1ccccc1Cl	TIM10 inh 45.3 (no result: PfHsp90 set2) | tim10 confirm 38.8
CCCCOc1cccc(/C=N/NC(=O)c2csc(C)c2C)c1	TIM10 inh 47.9 | tim10 confirm inactive
COc1ccc(CCNC(=O)C(=O)NCC2OCCN2S(=O)(=O)c2cccs2)cc1 (configuration not stated)	none
CCN(C(=O)Cn1c(=O)n2nc(CCn3nc(C)cc3C)nc2c2ccccc21)c1cccc(C)c1	TIM10 inh 48.1 (no result: SKKanGAS inh) | tim10 confirm 44.8
Cc1cccc(OCCCCc2c(C)n[nH]c2C)c1	TIM10 inh 40 | tim10 confirm 39
CCOC(=O)N1CCN(C(=O)c2ccc3c(c2)N=C(CC)c2cc(C)ccc2S3)CC1	TIM10 inh 40 | tim10 confirm inactive
CC(C)(C)CC(C)(C)NC(=O)Nc1cccc([N+](=O)[O-])c1	TIM10 inh 46.5 | tim10 confirm 45.4
COC(=O)c1cccc(NC(=S)Nc2ccc(Cl)c(Cl)c2)c1	TIM10 inh 57 | tim10 confirm 34
O=C(Nc1ccc(NC(=O)c2ccccc2F)cc1)c1cccs1	TIM10 inh 44.8 (no result: SKKanGAS inh, PfHsp90 set2) | tim10 confirm inactive
COc1ccc(-n2nnnc2C(c2cccc(OC)c2OC)N2CCN(C/C=C/c3ccccc3)CC2)cc1 (configuration not stated)	none (no result: SKKanGAS inh, TIM10 inh, PfHsp90 set2, tim10-1 inh, tim23-1 inh)
CNC(=O)c1ccc(Nc2nc(-c3ccccc3)nc3ccccc23)cc1	TIM10 inh 40.0 | tim10 confirm inactive
CC(C)NS(=O)(=O)c1ccc(OCC(=O)N(C)Cc2ccccc2)cc1	none
